# In the library only some 1.4% were active in any assay of this set; here they are far more common.
# APOBEC3G inh: blocks human APOBEC3G single-stranded DNA deamination; Q9HC16; recombinant A3G, ssDNA deamination FAM/TAMRA fluorescence; inhibition, % at 20 µM; 330,000 compounds, 0.28% hits;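 active = inhibition of at least 40% at 20 µM, with no more than 30% in the related APOBEC3A deaminase screen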
# Target sequence (Q9HC16 whole entry, looked up): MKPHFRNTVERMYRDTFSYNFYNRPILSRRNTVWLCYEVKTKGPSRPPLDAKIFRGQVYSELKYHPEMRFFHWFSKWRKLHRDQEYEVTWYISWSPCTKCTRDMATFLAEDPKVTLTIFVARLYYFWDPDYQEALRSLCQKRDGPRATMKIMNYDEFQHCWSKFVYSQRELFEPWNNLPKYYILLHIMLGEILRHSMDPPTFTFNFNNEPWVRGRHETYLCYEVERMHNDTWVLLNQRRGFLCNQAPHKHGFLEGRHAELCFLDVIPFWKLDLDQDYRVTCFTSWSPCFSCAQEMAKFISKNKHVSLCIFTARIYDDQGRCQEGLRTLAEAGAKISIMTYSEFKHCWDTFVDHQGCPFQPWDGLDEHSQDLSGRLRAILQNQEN
# VLA-4 inh: inhibition in a human VLA-4 binding assay; P13612; VLA-4 expressing cells, ligand binding flow cytometry; inhibition, % (about 7 µM as worked out from the volumes in the protocol); 330,000 compounds, 0.2% hits; AID 2557; in the data active = inhibition above about 50%
# APOBEC3A inh: blocks human APOBEC3A ssDNA deamination. recombinant A3A, FAM/TAMRA ssDNA deamination fluorescence. inhibition, % at 20 µM. 330,000 compounds, 0.41% hits. AID 493011;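 active = at least 40% inhibition at 20 µM here, with at most 30% in a related deaminase screen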
# Target sequence (P31941 whole entry, looked up): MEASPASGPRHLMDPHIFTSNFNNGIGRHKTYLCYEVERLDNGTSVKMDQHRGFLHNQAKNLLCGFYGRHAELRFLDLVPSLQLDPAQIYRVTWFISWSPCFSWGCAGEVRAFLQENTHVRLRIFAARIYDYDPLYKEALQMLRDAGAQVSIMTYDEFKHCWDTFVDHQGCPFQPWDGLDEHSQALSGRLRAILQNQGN
# GRK2 aptamer HTS: blocks RNA aptamer binding to human GRK2. bead flow cytometry, FAM-aptamer displacement from GRK2. inhibition of aptamer binding, % at 10 µM. 330,000 compounds, 0.59% hits. AID 488847;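 active = inhibition of aptamer binding above 40%, roughly 3 SD of noise, on plates passing a quality check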;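 also: median bead fluorescence of bound FAM aptamer so fluorescent compounds give negative values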
# Numbers stand for hits; - = inactive; . = not tested or not shown.
SMILES,APOBEC3G inh,VLA-4 inh,APOBEC3A inh,GRK2 aptamer HTS
CCOC(=O)c1c(C)[nH]c(C(=O)COC(=O)CCSc2ccccc2)c1C,-,-,-,-
Cc1cccc(OCc2nc(-c3ccccn3)n[nH]2)c1,-,-,-,-
O=C(O)c1ccc(Cl)c2c1C1C=CCC1C(c1ccccn1)N2 (stereo not drawn),-,-,-,47.0
Cc1nnc2c(SC(C)C)nc3ccccc3n12,-,-,-,-
CCOc1ccccc1C1C2C(=O)N(c3ccccc3)C(=O)C2ON1c1ccccc1 (stereo not drawn),-,-,-,94.0
CCc1cccc(C)c1N(C(=O)Cn1c(COC)nc2ccccc21)C(C)COC (stereo not drawn),-,-,-,-
O=C(Nc1ccc2nc(-c3ccco3)c(-c3ccco3)nc2c1)N1CCN(c2ccccn2)CC1,-,-,42.7,-
COc1ccc(CN2C(=O)C(CC(C)C)Nc3ncnc(N4CCCCC4)c32)cc1 (stereo not drawn),-,-,-,-
Cc1cc(C=O)c(C)n1-c1cccc(C(=O)O)c1,-,-,-,-
O=C(Nc1cccc(F)c1)c1c(O)c2cccc3c2n(c1=O)CCC3,-,-,-,78.0
CCOc1ccccc1NC(=O)Cn1c(=O)oc2ccccc21,-,-,-,-
O=C(O)CC(C(=O)O)N1C(=O)/C(=C/C=C/c2ccco2)SC1=S (stereo not drawn),-,-,-,100.0
CO[C@@]1(NC(=O)Cc2cccs2)C(=O)N2C(C(=O)O)=C(COC(N)=O)CS[C@@H]21,-,52.1,-,-
Cc1ccc2c(c1)NC(=O)[C@@]1(C)[C@@H](c3ccccc3)[C@H]3COc4ccccc4[C@@H]3N1C2=O,-,.,-,.
CCCCCCCC#Cc1ccccc1/C=N/S(=O)c1ccc(C)cc1 (stereo not drawn),60.9,-,-,-
CC(=O)c1ccc(NS(=O)(=O)c2ccccc2)cc1,-,-,-,-
O=C(O)CC1NC(=O)N(c2ccc(Cl)cc2)C1=O (stereo not drawn),-,-,-,-
CC(C)Cc1ccc(CN2CCCC(NC(=O)CCn3cnnn3)C2)cc1 (stereo not drawn),-,-,-,-
O=C(NCCc1ccccn1)c1c(-c2ccsc2)sc2ccccc12,-,-,-,70.0
S=c1[nH]nc(-c2ccco2)n1-c1ccccc1Cl,41.8,-,-,-
Cc1ccc(OCc2nnc(SCC(=O)NC3CCCCC3)n2C)cc1,-,-,-,-
CC(C)(C)C(=O)NC(=S)NNC(=O)c1sc2ccccc2c1Cl,-,-,-,49.0
Nc1c(/C=C2/C=CC(=O)C(O)=C2)c(=O)nc2sc(CC(=O)N3CCCCC3)nn12,-,-,-,41.0
O=C(NCc1ccco1)C1CCCN1C(=O)Nc1ccccc1 (stereo not drawn),-,-,-,-
COc1ccc(-[n+]2c(C)cc(/C=C3\Sc4ccccc4N3C)cc2C)cc1,-,-,-,79.0
SMILES,APOBEC3G inh,VLA-4 inh,APOBEC3A inh,GRK2 aptamer HTS
CC1(C)C(=O)OC(C(=O)c2ccc(Cl)cc2)C(C)(C)C1=O (stereo not drawn),-,-,-,100.0
COc1ccc(C2CC(=O)N3CN(c4ccccc4F)CSC3=C2C#N)cc1OC (stereo not drawn),46.2,-,-,-
CC(=O)c1cccc(NC(=O)/C=C/c2ccc(S(=O)(=O)N3CCOCC3)cc2)c1,-,-,-,96.0
Cc1ccc2[nH]c3c(=O)n(Cc4ccncc4)cnc3c2c1,-,-,-,-
Cc1ccc(C)n1Cc1ccc(C(=O)O)cc1,-,-,-,88.0
C[C@H]1CN=C(N(C)C)N1CCC1CCCCC1,-,-,-,-
Cc1cccc(NC(=O)COc2ccc(/C=N\n3cnnc3)cc2)c1,-,-,-,43.0
O=C(COC(=O)c1cc([N+](=O)[O-])ccc1N1CCOCC1)c1ccccc1Cl,-,-,-,57.0
Cc1ccc(C)n1-c1cccc(C(=O)O)c1,-,-,-,96.0
O=C(C1CCN(S(=O)(=O)c2cccc3nsnc23)CC1)N1CC=C(c2ccccc2)CC1,-,-,-,-
Cc1nc2ccccc2c(=O)[nH]1,-,-,-,-
CCOC(=O)NC1(C(F)(F)F)C(=O)N(Cc2ccccc2)C2=C1C(=O)CC(C)(C)C2 (stereo not drawn),-,-,-,-
O=C(C1CCCN(S(=O)(=O)c2ccccc2)C1)N1CCN(c2ncccn2)CC1 (stereo not drawn),-,-,-,-
COc1cccc(/C=N/NC(=O)c2cc3cc([N+](=O)[O-])ccc3s2)c1O,.,-,.,87.0
CCOc1ccc(NC(=O)c2cccc(-n3cccc3)c2)cc1S(=O)(=O)N1CCOCC1,-,-,-,43.0
O=C1C=CC(=O)N1Cc1ccccc1,-,53.6,-,-
COC(=O)c1c(C)[nH]c(C(=O)C(C)OC(=O)C2CC(=O)N(c3ccc(C)cc3)C2)c1C (stereo not drawn),-,-,-,-
COC(=O)C(Cc1ccccc1)NC(=O)c1cc(=O)[nH]c2ccccc12 (stereo not drawn),-,-,-,-
COc1ccc(C2CC(=O)C(C(c3ccc(O)cc3)C3C(=O)CC(c4ccc(OC)cc4)CC3=O)C(=O)C2)cc1 (stereo not drawn),-,-,-,52.0
Cc1cc(O)c(C=O)c2c1C(=O)Oc1c(CO)c(O)c3c(c1O2)C(O)OC3=O (stereo not drawn),-,-,-,72.0
COc1cccc(C(=O)NC2C(=O)N3C(C(=O)O)=C(COC(C)=O)CSC23)c1 (stereo not drawn),-,-,-,-
C#CCOCCOCCOCCNc1nc(N2CCN(C(=O)[C@H](CCCCN)n3cc(CCCC)nn3)CC2)nc(N2CCN(C(=O)[C@H](Cc3ccc(O)cc3)n3cc(CCO)nn3)CC2)n1,-,-,-,47.0
Cn1c(=O)oc2cc(S(=O)(=O)NCCC(=O)N3CCN(c4ccccc4F)CC3)ccc21,-,-,-,-
Cc1nn(C)cc1/C=N/NC(=O)Cn1cncn1,-,-,-,-
Cc1ccccc1C(=O)N1CCC(C(=O)O)CC1,-,-,-,-
SMILES,APOBEC3G inh,VLA-4 inh,APOBEC3A inh,GRK2 aptamer HTS
O=C(Nc1ccc(-c2nc3ccccc3s2)cc1)C1=COCCO1,-,-,-,48.0
COc1cccc(CNS(=O)(=O)c2c(C)[nH]c(C)c2C(=O)N2CCCCC2)c1,-,-,-,-
COn1c(SCc2cccc(Cl)c2)nc2ccccc2c1=O,-,-,-,-
CCOc1ccc(C(=O)CC(C(=O)O)N2CCCCC2)cc1 (stereo not drawn),-,-,-,43.0
CCOC(=O)c1cc2cc([N+](=O)[O-])ccc2oc1=O,-,-,-,-
COc1ccc(NC(NC(=O)c2cccnc2)C(Cl)(Cl)Cl)cc1 (stereo not drawn),-,-,-,-
O=S(=O)(NCCn1cccc1)c1ccc2ccccc2c1,-,-,-,-

# From PubChem BioAssay
